Results reported in the supplement of paper PMC10849652.
Of roughly 7,900 targets only a part is listed; those with a hit were picked by preference. About 0.6% of all pairs of compound and target were hits.

Columns and labels:
Test in all cases: log2 fold change, soluble protein after heating vs DMSO (PISA); higher = thermal stabilisation; K562 cells, 10 uM, 30 min; active = over 0.2 and 3.5 SD of the protein, either way, in both replicates (recomputed)
[1] = compound: C1=CC=C(C=C1)[C@H](COC2=CC3=C(C=C2)NC(=O)N3)NC(=O)C4=CC=CN(C4=O)CC5=CC(=C(C=C5)F)F
Outline: (§1)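 K562 cells at 2×10^6 cells/mL were given 10 μM compound for 30 min. Aliquots then went through 3 min of heating across 48°C-58°C, were pooled, and were extracted in PBS with 0.5% NP-40 at 4°C, and the supernatant after 21,000xg for 90 min was quantified by TMTpro 16plex LC-MS/MS with channel sums equalised. Thermal stability relative to control samples, from duplicates, is given as log2 fold change.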

[2] = compound: CC1=C(SC2=C1C(=N[C@H](C3=NN=C(N32)C)CC(=O)N)C4=CC=C(C=C4)Cl)C
Outline: as §1

[3] = compound: CC1=C2C(=CC=C1)N=C(N(C2=O)C3=CC=CC=C3C)CN4C=NC5=C(N=CN=C54)N
Outline: as §1

[4] = compound: Cc1sc2c(c1C)C(c1ccc(Cl)cc1)=N[C@@H](CC(=O)OC(C)(C)C)c1nnc(C)n1-2
Outline: as §1

[5] = compound: c1ccc([C@@H]2C[C@H]2NC2CCNCC2)cc1
Outline: as §1

Measured: log2 fold change

EIF4E isoform 2 (UniProt P06730)
Chain of UniProt P06730 (P06730 whole entry, looked up): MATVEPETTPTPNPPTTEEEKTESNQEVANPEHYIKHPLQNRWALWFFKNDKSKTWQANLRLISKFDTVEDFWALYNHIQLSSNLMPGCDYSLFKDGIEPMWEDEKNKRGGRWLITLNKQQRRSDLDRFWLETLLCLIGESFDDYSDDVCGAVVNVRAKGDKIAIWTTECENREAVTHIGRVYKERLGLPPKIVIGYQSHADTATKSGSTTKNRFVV
inactive: [1] 0.029 | [2] -0.026 | [3] -0.002 | [4] -0.144 | [5] 0.009

CTSH (UniProt P09668)
Chain of UniProt P09668 (P09668 whole entry, looked up): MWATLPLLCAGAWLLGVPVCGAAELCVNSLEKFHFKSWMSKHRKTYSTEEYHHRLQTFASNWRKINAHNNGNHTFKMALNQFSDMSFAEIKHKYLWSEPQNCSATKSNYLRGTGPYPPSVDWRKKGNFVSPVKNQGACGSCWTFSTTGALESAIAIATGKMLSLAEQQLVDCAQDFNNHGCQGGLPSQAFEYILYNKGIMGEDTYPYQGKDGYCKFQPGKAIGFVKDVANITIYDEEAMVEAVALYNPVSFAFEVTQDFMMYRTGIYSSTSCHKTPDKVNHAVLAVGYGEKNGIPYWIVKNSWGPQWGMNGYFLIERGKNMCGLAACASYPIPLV
inactive: [1] 0 | [2] -0.046 | [3] -0.038 | [4] -0.035 | [5] 0.055

DDX39A (UniProt O00148)
Chain of UniProt O00148 (O00148 whole entry, looked up): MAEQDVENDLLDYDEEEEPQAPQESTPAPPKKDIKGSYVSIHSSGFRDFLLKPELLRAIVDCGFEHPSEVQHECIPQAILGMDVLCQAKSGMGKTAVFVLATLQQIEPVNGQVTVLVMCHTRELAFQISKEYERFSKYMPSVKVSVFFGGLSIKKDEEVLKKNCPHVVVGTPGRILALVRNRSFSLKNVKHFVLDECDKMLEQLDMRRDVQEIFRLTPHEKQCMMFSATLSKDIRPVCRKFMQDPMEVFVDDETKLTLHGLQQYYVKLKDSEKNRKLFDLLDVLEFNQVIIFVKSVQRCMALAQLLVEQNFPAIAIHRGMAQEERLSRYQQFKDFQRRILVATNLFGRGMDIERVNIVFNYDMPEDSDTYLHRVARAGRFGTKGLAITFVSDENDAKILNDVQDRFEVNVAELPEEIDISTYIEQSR
inactive: [1] -0.174 | [2] 0.063 | [3] 0.025 | [4] 0.015 | [5] -0.01

FAM118B (UniProt Q9BPY3)
Chain of UniProt Q9BPY3 (Q9BPY3 whole entry, looked up): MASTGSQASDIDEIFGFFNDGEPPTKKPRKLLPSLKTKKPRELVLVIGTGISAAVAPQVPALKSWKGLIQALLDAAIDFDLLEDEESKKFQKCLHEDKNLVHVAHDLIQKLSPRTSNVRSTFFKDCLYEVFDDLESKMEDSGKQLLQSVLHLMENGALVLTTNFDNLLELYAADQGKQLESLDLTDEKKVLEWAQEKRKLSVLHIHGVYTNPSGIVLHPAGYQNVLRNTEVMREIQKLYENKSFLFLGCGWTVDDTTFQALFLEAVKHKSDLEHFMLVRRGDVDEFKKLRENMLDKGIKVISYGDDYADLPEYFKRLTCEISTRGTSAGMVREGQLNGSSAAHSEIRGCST
inactive: [1] -0.276 | [2] -0.01 | [3] 0.208 | [4] -0.019 | [5] -0.009

EIF2S3 (UniProt P41091)
Chain of UniProt P41091 (P41091 whole entry, looked up): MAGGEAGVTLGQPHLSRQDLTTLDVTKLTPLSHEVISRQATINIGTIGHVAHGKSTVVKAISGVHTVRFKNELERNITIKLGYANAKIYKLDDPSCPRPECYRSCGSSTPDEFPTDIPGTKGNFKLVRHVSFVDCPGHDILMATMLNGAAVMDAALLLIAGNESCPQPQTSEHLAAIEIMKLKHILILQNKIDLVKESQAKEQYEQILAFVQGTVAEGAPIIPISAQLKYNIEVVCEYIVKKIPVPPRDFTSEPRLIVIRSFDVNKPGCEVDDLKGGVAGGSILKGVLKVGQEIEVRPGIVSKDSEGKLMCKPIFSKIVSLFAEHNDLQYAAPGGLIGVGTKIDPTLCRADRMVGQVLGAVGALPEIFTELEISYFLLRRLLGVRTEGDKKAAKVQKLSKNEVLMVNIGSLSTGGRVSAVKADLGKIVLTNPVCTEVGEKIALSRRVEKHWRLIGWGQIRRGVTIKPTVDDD
inactive: [1] 0.008 | [2] -0.023 | [3] -0.017 | [4] 0.054 | [5] -0.002

DNAJB12 (UniProt Q9NXW2)
Chain of UniProt Q9NXW2 (Q9NXW2 whole entry, looked up): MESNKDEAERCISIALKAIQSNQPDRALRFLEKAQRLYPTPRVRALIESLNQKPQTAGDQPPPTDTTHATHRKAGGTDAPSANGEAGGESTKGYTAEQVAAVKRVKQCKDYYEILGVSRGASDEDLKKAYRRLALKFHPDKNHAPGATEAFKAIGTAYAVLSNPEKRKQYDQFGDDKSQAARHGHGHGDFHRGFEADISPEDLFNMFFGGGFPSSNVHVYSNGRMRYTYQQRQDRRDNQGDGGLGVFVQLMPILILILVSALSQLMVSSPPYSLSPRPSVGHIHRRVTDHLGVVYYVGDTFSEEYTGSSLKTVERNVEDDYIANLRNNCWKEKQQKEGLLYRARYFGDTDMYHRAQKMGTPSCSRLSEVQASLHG
inactive: [1] -0.044 | [2] 0.027 | [3] 0.081 | [4] -0.011 | [5] 0.011

DCAF10 (UniProt Q5QP82)
Chain of UniProt Q5QP82 (Q5QP82 whole entry, looked up): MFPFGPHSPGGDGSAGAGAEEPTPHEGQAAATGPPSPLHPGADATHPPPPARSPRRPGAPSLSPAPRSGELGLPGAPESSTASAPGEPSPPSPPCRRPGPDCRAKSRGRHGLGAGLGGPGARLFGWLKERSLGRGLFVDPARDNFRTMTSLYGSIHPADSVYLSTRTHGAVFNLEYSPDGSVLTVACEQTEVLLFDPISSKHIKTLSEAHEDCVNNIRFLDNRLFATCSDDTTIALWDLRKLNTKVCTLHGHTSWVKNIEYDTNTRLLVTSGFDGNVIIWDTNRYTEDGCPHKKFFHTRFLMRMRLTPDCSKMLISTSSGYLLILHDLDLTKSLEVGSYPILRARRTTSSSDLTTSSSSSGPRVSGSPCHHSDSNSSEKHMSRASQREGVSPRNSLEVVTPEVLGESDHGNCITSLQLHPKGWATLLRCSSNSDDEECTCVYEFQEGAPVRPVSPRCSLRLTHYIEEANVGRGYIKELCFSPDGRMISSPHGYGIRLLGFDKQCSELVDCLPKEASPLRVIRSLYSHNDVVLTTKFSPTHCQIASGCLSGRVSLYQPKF
inactive: [1] 0.015 | [2] -0.018 | [3] 0.056 | [4] 0.013 | [5] -0.011

DENND10 (UniProt Q8TCE6)
Chain of UniProt Q8TCE6 (Q8TCE6 whole entry, looked up): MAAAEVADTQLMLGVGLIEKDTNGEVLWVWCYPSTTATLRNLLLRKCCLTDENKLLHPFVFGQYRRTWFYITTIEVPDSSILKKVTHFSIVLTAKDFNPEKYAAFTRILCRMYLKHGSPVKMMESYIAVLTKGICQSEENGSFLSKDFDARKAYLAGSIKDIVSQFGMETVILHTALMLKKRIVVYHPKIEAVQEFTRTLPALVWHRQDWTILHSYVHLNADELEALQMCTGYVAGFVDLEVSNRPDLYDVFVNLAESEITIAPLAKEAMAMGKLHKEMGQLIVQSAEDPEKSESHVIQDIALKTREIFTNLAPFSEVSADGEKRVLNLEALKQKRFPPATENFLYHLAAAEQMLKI
inactive: [1] 0.035 | [2] 0.083 | [3] 0.103 | [4] 0.057 | [5] -0.008

EHD2 (UniProt Q9NZN4)
Chain of UniProt Q9NZN4 (Q9NZN4 whole entry, looked up): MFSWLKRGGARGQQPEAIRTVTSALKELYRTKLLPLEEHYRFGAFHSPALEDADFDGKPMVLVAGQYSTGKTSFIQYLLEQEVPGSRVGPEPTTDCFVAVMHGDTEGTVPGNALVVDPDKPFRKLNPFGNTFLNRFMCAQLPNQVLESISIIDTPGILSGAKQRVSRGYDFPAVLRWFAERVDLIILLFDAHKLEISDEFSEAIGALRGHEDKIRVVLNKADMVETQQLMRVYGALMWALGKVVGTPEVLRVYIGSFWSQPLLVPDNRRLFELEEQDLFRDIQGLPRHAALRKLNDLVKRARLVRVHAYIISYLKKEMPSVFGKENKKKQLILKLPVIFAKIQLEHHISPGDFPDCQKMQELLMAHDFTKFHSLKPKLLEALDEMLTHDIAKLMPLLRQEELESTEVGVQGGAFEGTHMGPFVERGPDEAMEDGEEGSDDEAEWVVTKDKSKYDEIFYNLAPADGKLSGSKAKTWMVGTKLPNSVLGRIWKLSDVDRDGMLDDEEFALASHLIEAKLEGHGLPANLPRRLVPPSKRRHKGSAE
inactive: [1] -0.018 | [2] 0.049 | [3] 0.022 | [4] -0.019 | [5] -0.049

EED, A0A5F9ZI63
inactive: [1] 0.002 | [2] 0.011 | [3] 0.03 | [4] -0.029 | [5] -0.006

CWC27 (UniProt Q6UX04)
Chain of UniProt Q6UX04 (Q6UX04 whole entry, looked up): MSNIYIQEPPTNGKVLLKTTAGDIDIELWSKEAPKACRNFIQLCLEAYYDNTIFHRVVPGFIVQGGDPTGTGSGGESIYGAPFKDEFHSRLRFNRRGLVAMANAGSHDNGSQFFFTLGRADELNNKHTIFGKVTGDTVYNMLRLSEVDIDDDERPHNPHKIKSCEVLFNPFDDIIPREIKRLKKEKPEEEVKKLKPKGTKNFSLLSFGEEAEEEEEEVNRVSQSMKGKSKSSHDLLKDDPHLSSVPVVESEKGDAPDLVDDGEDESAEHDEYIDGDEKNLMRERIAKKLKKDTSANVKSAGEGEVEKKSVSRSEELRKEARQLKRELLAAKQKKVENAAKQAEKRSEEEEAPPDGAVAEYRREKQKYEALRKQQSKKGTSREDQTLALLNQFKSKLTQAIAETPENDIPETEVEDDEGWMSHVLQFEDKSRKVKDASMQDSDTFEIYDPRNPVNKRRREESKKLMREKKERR
inactive: [1] -0.039 | [2] 0.097 | [3] 0.103 | [4] -0.03 | [5] -0.001
